Legend:
Assay type in all cases: functional
[1] = molecular target: Solute carrier family 2, facilitated glucose transporter member 1 (Homo sapiens) (UniProt P11166); assay: ST_JUDE_LEISH: Cytotoxicity at 2uM final concentration against transgenic Leishmania Mexicana promastigotes LmGLUT1 that are glucose transport deficient and complemented with the human glucose transporter GLUT1. Activity is measured by DNA content using SYBR green in vitro
[2] = molecular target: Hexose transporter 1 (Plasmodium falciparum) (UniProt O97467); assay: ST_JUDE_LEISH: Cytotoxicity at 2uM final concentration against transgenic Leishmania Mexicana promastigotes LmPfHT that are glucose transport deficient and complemented with the Plasmodium falciparum hexose transporter. Activity is measured by DNA content using SYBR green in vitro
[3] = molecular target: Glucose transporter (Leishmania mexicana) (UniProt O61059); assay: ST_JUDE_LEISH: Cytotoxicity at 2uM final concentration against transgenic Leishmania Mexicana promastigotes LmGT2 that are glucose transport deficient and complemented with the L. Mexicana glucose transporter 2. Activity is measured by DNA content using SYBR green in vitro

Chain of Solute carrier family 2, facilitated glucose transporter member 1 (Homo sapiens) (P11166 whole entry): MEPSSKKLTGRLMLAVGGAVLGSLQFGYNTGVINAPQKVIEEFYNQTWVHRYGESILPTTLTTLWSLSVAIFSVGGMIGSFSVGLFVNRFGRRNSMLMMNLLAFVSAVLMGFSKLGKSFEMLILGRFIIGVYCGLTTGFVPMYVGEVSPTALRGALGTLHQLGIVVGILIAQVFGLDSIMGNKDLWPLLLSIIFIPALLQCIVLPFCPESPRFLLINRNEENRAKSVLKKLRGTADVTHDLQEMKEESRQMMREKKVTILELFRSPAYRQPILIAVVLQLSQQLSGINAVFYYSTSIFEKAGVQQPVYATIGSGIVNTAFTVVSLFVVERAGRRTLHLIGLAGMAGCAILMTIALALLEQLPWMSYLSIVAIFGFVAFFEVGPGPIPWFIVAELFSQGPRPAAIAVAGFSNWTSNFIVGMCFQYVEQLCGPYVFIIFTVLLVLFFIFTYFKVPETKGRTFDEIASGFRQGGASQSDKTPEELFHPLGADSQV

| Compound | inhibition [1] [%] | inhibition [2] [%] | inhibition [3] [%] |
| --- | --- | --- | --- |
| CCC[C@@H]1CCN[C@H]([C@H](O)c2ccnc3ccc(OC)cc23)C1 | 4.68 | 3.5 | 4.53 |
| O=c1cc(NCCNCc2cccc(-c3ccccc3)c2)[nH]c2ccccc12 | 4.41 | -0.15 | 1.64 |
| COCCNCc1ccc(-c2cccc(CN(C(=O)NCCc3ccccc3)C3CCN(Cc4ccccc4)CC3)c2)cc1 | 1.13 | -0.26 | -1.5 |
| CN(C)c1ccc(-c2nc3cc(N)ccc3[nH]2)cc1 | -2.7 | 3.58 | 0.22 |
| CCc1cc2c(cc1OCCN(C)C)N(C(=O)Nc1ccc(-c3ccncc3)c(Cl)c1)CC2 | 6.82 | 6.4 | 3.08 |
| O=c1cc(NCCCNC2CCOc3c(Cl)cccc32)[nH]c2ccccc12 (stereo not given) | 0.96 | 1.67 | 2.03 |
| O=C(Nc1cccc(Oc2ccccc2)c1)N[C@H]1CCN(Cc2ccc(OCCCN3CCCCC3)cc2)C1 | 3.58 | 5.18 | 6.98 |
| CCC(C)OC(=O)C1=C(C)NC2=C(C(=O)CC(c3ccc(OC)c(OC)c3)C2)C1c1cccc(O)c1 (stereo not given) | 4.07 | 0.16 | 1.16 |
| O=C(Nc1cc(Oc2ccc(O)cc2)cc([N+](=O)[O-])c1)c1cc(-c2ccc(F)cc2)no1 | 2.24 | -1.36 | 1.6 |
| COc1ccc2nccc([C@@H](O)CN3CCC(NC(=O)c4ccc(Oc5ccccc5)cc4)CC3)c2c1 | 3.02 | 8.83 | 1.34 |
| O=C(Nc1cc(Cl)ccc1O)c1ccc(Oc2ccc(C(=O)Nc3cc(Cl)ccc3O)cc2)cc1 | -1.36 | -1.96 | -1 |
| COC(=O)[C@@H](NC(=O)[C@H](Cc1ccc(OC)c(OC)c1)Nc1ccc(C#N)c2ccccc12)c1ccc(O)cc1 | 10.1 | 16.6 | 6.41 |
| COc1ccc2c(c1C1CCN(CCCCNC(=O)c3ccc(NC(=O)c4ccc(Cl)cc4)cc3)CC1)CCCC2 | -1.16 | -1.03 | -1.07 |
| CC(=O)Nc1ccc(CN2CCN(C(c3ccc(F)cc3)c3ccc(F)cc3)CC2)cc1 | 5.18 | 3.45 | 2.11 |
| CN1CCCN(Cc2ccc(-c3ccc(NS(=O)(=O)c4cccc5cccnc45)cc3)cc2)CC1 | 5.67 | 3.68 | 0.05 |
| COc1cccc2c(NN=Cc3cccc(F)c3)ccnc12 | 3.44 | 2.06 | 1.75 |
| CC(C)(C)C(=O)Nc1ccc(N2CCN(C(c3ccccc3)c3ccccc3)CC2)c(Cl)c1 | 8.85 | 7.04 | 4.93 |
| O=C(NC1CCN(Cc2ccccc2)CC1)c1csc2nc(-c3ccc(Cl)cc3)cn12 | 4.09 | 2.67 | 2.02 |

| Compound | inhibition [1] [%] | inhibition [2] [%] | inhibition [3] [%] |
| --- | --- | --- | --- |
| O=C(/C=C/c1cccc2ccccc12)NCCCCCN1CCC(c2c[nH]c3ccccc23)CC1 | 0.55 | 1.35 | 2.9 |
| Cc1cc(N[C@@H](Cc2ccccc2)C(=O)NCCc2ccccc2)nc(NCC2CCCCC2)n1 | 2.97 | 3.86 | 1.29 |
| COCCOc1ccc(Nc2nccc(-c3c(-c4cccc(NC(=O)c5c(F)cccc5F)c4)nn4ccccc34)n2)cc1Cl | 13.5 | 11.1 | 2.52 |
| CS(=O)(=O)n1c(CN2CCN(c3ncc(C(F)(F)F)cc3Cl)CC2)nc2ccccc21 | 8.28 | 7.91 | 5 |
| CCCN1CCN(c2ccccc2NS(=O)(=O)c2ccc(C(=O)Nc3ccc(Cl)cc3)cc2)CC1 | 2.67 | 3.32 | -1.54 |
| COc1ccccc1N1CCN(Cc2cc(C(C)C)c(C)cc2O)CC1 | 3.59 | 6.3 | 0.93 |
| CCN(CC)CCOc1ccc(C(O)(C#CC(O)(c2ccc(C)cc2)c2ccc(OCCN(CC)CC)cc2)c2ccc(C)cc2)cc1 (stereo not given) | 7.79 | 8.63 | 1.02 |
| CN1CCC(N2CCN(C(=O)c3cccc(-c4cccc(-c5nc6ccccc6[nH]5)c4)c3)CC2)CC1 | 0.86 | 2.54 | 2.11 |
| CC1CN(c2ccc3occ(C(=O)Nc4ccc(-c5ccncc5)c(Cl)c4)c3c2)CC(C)N1C (stereo not given) | 5.54 | 3.33 | 1.93 |
| OC1=C2C(=Nc3ccccc3SC2c2cccs2)c2ccccc21 (stereo not given) | 12.2 | 10.8 | 1.64 |
| CCc1sc(CN(CCCNc2cc(=O)c3ccccc3[nH]2)Cc2sc(CC)c(Br)c2-c2ccsc2)c(-c2ccsc2)c1Br | 3.98 | 4.16 | 5.33 |
| Cc1ccc(F)c(OCC2CCCN(c3ccc(C(=O)NC4CC4)cn3)C2)c1 (stereo not given) | 3.46 | 4.3 | 2.18 |
| O=C(/C=C/c1ccc(Cl)c(Cl)c1)NCCCCCN1CC[C@H](NC(=O)c2ccc3c(c2)OCO3)C1 | 5.7 | 5.13 | 3.74 |
| CCN1CCC(N(Cc2ccc(-c3ccc(C(F)(F)F)cc3)cc2)C(=O)Cn2c(CCc3cccc(F)c3F)nc(=O)c3ccccc32)CC1 | 1.25 | 2.57 | 3.43 |
| CCC/C=C/c1c(CNCCCNc2cc(=O)c3ccccc3[nH]2)sc(CC)c1Br | 0.5 | 1.29 | 0.32 |
| CC(C)NCc1cccc(-c2cccc(-c3nc4cc(F)ccc4[nH]3)c2)c1 | 14.2 | 11.4 | 11.6 |
| Cc1[nH]c(C)c(-c2ccc(OCCCc3ccccn3)cc2)c(=O)c1Br | 8.98 | 6.12 | 8.48 |

Source: ChEMBL document CHEMBL3433997, “St. Jude Leishmania screening dataset” (2016)
